Data published in the supplement of paper PMC9254222.
Whole data set: some 1,100 compounds, median “Renilla luciferase signal (cell health) relative to plate median” near 0.97, cut for the highest 2% near 1.6. The list comes from a sample in which the highest values are over-represented; it also holds similar structures and randomly drawn compounds.

System: HEK293T (UBE3A T485A transfected, BAR Wnt reporter)
Test: Renilla luciferase signal (cell health) relative to plate median (fold (linear ratio)); higher = higher Renilla signal
Conditions: 24 h
Summary of the method: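 Each value averages four biological replicates in HEK293T cells grown at 4500 cells/well in DMEM with 10% FBS at 37°C and 5% CO2. The cells were transfected with a BAR firefly luciferase Wnt reporter, TK-Renilla and an expression plasmid, then four hours later robotically treated with the chemicals at 0.01–100 uM for 24 h. Dual-Glo luciferase signals were median-centred per plate, with the firefly/Renilla ratio reported as Wnt activity and raw Renilla as cell health.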

SMILES	Renilla luciferase signal (concentration: 0.01 uM)	Renilla luciferase signal (concentration: 0.1 uM)	Renilla luciferase signal (concentration: 1 uM)	Renilla luciferase signal (concentration: 10 uM)	Renilla luciferase signal (concentration: 100 uM)
CNC(=O)ON=C(C)SC [Methomyl]	0.945	0.951	1.1	1.04	1.25
O=C(Nc1ccccc1-c1ccc(Cl)cc1)c1cccnc1Cl [Boscalid]	0.775	0.848	0.903	0.818	1.24
CN(C)C(=S)[S-].CN(C)C(=S)[S-].[Zn+2] [Ziram]		0.814	0.726	0.999	0.0214
NC1=NC(O)C2C3OC4(O)OC(C(O)C2(N1)C4O)C3(O)CO (stereo not drawn) [Tetrodotoxin (TTX)]	1.02	0.976	0.904	1.03	2.57
CC(C)(C)c1ccccc1O [2-tert-Butylphenol]		0.823	0.913	0.724	0.378
C[Si](Cn1cncn1)(c1ccc(F)cc1)c1ccc(F)cc1 [Flusilazole]	1.03	1.08	1.03	0.986	0.258
Clc1cc(Cl)c(Cl)cc1Cl [1,2,4,5-Tetrachlorobenzene]		0.579	0.572	0.454	0.504
[Cl-].[Cl-].[Hg+2] [Mercuric chloride]		0.533	0.402	0.153	0.0217
CC1COC(Cn2cncn2)(c2ccc(Oc3ccc(Cl)cc3)cc2Cl)O1 (stereo not drawn) [Difenoconazole]	1.03	1.07	0.923	0.485	0.152
COCCOCCO [Diethylene glycol monomethyl ether]		1.01	0.991	1.01	1.32
CCN(CC)c1nc(C)cc(OP(=S)(OC)OC)n1 [Pirimiphos-methyl]	1.11	1.2	1	0.992	1.53
COP(=O)(NC(C)=O)SC (stereo not drawn) [Acephate]	0.777	0.825	0.95	1	1.52
COP(=S)(OC)SCN1C(=O)c2ccccc2C1=O [Phosmet]		0.82	0.838	0.713	0.82
CCCCCCCCc1ccc(O)cc1 [4-Octylphenol]		1.09	1.1	1.3	0.803
CNC(=O)CSP(=S)(OC)OC [Dimethoate]	1.22	0.985	0.987	1.12	1.67
CCC12COCN1COC2 [5-Ethyl-1-aza-3,7-dioxabicyclo[3.3.0]octane]		0.93	1.08	1.1	1.35
CCCCSP(=O)(SCCCC)SCCCC [Tribufos]	1.14	0.609	0.976	0.82	0.728
CC(C)C1(C)N=C(c2ncccc2C(=O)O)NC1=O (stereo not drawn) [Imazapyr]	0.822	0.714	0.895	0.959	1.42
CC1C(c2ccc(Cl)cc2)SC(=O)N1C(=O)NC1CCCCC1 (stereo not drawn) [Hexythiazox]	0.957	0.999	0.929	0.977	0.244
N#CN [Cyanamide]	0.837	0.715	0.775	0.84	1.25

SMILES	Renilla luciferase signal (concentration: 0.01 uM)	Renilla luciferase signal (concentration: 0.1 uM)	Renilla luciferase signal (concentration: 1 uM)	Renilla luciferase signal (concentration: 10 uM)	Renilla luciferase signal (concentration: 100 uM)
Clc1ccccc1Cl [1,2-Dichlorobenzene]		1.14	0.945	1.05	1.27
CCOP(=S)(OCC)SCn1c(=O)oc2cc(Cl)ccc21 [Phosalone]	0.915	1.15	1.1	1.11	0.931
Clc1ccc(C(c2ccc(Cl)cc2)C(Cl)(Cl)Cl)cc1		0.841	0.863	0.92	0.995
C[n+]1ccc(-c2cc[n+](C)cc2)cc1 [Paraquat]	0.802	0.782	0.9	0.995	2.18
O=[N+]([O-])c1ccc(O)c([N+](=O)[O-])c1 [2,4-Dinitrophenol]		1.15	1.11	0.966	0.305
Clc1ccc(C(Cl)(Cl)Cl)cc1 [4-Chlorobenzotrichloride]		0.548	0.799	0.652	0.663
CCOc1ccc(C(C)(C)COCc2cccc(Oc3ccccc3)c2)cc1 [Etofenprox]		1.01	1.12	0.95	1.14
Nc1c(Cl)c(Cl)nc(C(=O)O)c1Cl [Picloram]	1.22	0.925	1.11	1.09	1.33
Cc1cccc(N)c1N [2,3-Diaminotoluene]		0.728	0.75	0.772	0.198
CC(C)[C@H](C(=O)O[C@H](C#N)c1cccc(Oc2ccccc2)c1)c1ccc(Cl)cc1 [Esfenvalerate]	0.932	0.969	0.846	0.908	0.397
CC1=C(C(=O)Nc2ccccc2)SCCO1 [Carboxin]	0.996	1.11	1.07	0.949	2.12
COc1cc(-c2ccc(N)c(OC)c2)ccc1N.Cl.Cl [3,3'-Dimethoxybenzidine dihydrochloride]		0.847	0.823	0.799	0.158
CSc1nc(NC(C)C)nc(NC(C)C)n1 [Prometryn]	1.14	1.03	0.973	1.01	0.989
CCCCOC(=O)c1ccccc1C(=O)OCc1ccccc1 [Benzyl butyl phthalate]		1.05	1.23	1.28	1.04
COC(=O)C(C)Oc1ccc(Oc2ccc(Cl)cc2Cl)cc1 (stereo not drawn) [Diclofop-methyl]	1.01	0.869	0.732	0.936	2.15
O=C([O-])C(F)(F)C(F)(F)C(F)(F)C(F)(F)C(F)(F)C(F)(F)C(F)(F)F.[NH4+] [PFOA, ammonium salt]		0.839	0.971	0.797	0.224
CCCCOCN(C(=O)CCl)c1c(CC)cccc1CC [Butachlor]	0.877	0.813	0.902	0.865	0.895
Cc1nc(N(C)C)nc(OC(=O)N(C)C)c1C [Pirimicarb]	1.09	1.09	1.1	1.21	2.4
CN=C=S [Methyl isothiocyanate]	0.842	0.902	0.962	1.06	1.71
